The antibiotic and cytotoxicity screens of Wong et al. (2023)
Screen size: about 39,000 compounds; about 3,300 (8.5%) were called active. The full list was thinned out, with actives kept by preference.

What follows are compounds tested on HepG2 (assay: cytotoxicity call (relative viability < 0.9)). Details: 10 µM.

With C[C@H]1CN([C@@H](C)CO)C(=O)c2cccc(NS(=O)(=O)c3ccc(Cl)cc3)c2O[C@H]1CN(C)Cc1ccc(C(=O)Nc2ccccc2N)cc1 as the compound, how does the cytotoxicity call read?
The cytotoxicity call was “inactive”.

For C[C@H](CO)N1C[C@H](C)[C@@H](CN(C)CC2CCCCC2)Oc2c(NC(=O)Nc3ccccc3)cccc2C1=O, which cytotoxicity call is on record?
Its cytotoxicity call is “inactive”.

Which cytotoxicity call does the source give for CCCNC(=O)C[C@@H]1CC[C@@H]2[C@@H](COc3ccc(NC(=O)c4ccc5c(c4)OCO5)cc3C(=O)N2C)O1 here?
The cytotoxicity call was “inactive”.

With C[C@@H]1CN([C@H](C)CO)C(=O)Cc2cc(NC(=O)C3CCCCC3)ccc2O[C@H]1CN(C)Cc1ccc(Oc2ccccc2)cc1 as the compound, how does the cytotoxicity call read?
The cytotoxicity call was “inactive”.

Which cytotoxicity call does the source give for COc1ccc(S(=O)(=O)Nc2ccc3c(c2)C(=O)N([C@H](C)CO)C[C@H](C)[C@@H](CN(C)CC2CCCCC2)OCCCC[C@@H](C)O3)cc1 here?
The cytotoxicity call was “inactive”.

With COc1ccc(C(=O)Nc2ccc(CN3C(=O)[C@]4(O[C@H](CC(=O)N(CCO)Cc5ccccc5)[C@@H]([Si](C)(C)c5ccc(OC)cc5)[C@@H]4C)c4ccccc43)cc2)cc1 as the compound, how does the cytotoxicity call read?
The cytotoxicity call was “inactive”.

How did the cytotoxicity call turn out when C[C@H]1CN([C@@H](C)CO)S(=O)(=O)c2ccc(C#Cc3cccnc3)cc2O[C@@H]1CN(C)C(=O)Nc1ccc2c(c1)OCO2 was run?
The cytotoxicity call was “inactive”.

With C[C@@H]1CCCCO[C@@H](CN(C)S(C)(=O)=O)[C@H](C)CN([C@@H](C)CO)C(=O)c2cc(NS(=O)(=O)c3ccccc3)ccc2O1 as the compound, how does the cytotoxicity call read?
The cytotoxicity call was “inactive”.

With C[C@@H]1CN([C@H](C)CO)C(=O)c2cc(NS(=O)(=O)c3ccccc3)ccc2O[C@@H]1CN(C)S(=O)(=O)c1ccc(F)cc1 as the compound, how does the cytotoxicity call read?
The cytotoxicity call was “inactive”.

COc1c(O)cc2c(c1O)[C@@H]1O[C@H](CO)[C@@H](O)[C@H](O)[C@H]1OC2=O was tested. Which cytotoxicity call did it give?
The cytotoxicity call was “inactive”.

Cl.OC(CCN1CCCCC1)(c1ccccc1)C1CCCCC1 (centres undefined) was tested. Which cytotoxicity call did it give?
The cytotoxicity call was “inactive”.

For COc1ccc([Si](C)(C)[C@H]2[C@H](CCO)O[C@@]3(C(=O)N(Cc4ccc(N5C(=O)COc6ccccc65)cc4)c4ccccc43)[C@@H]2C)cc1, which cytotoxicity call is on record?
The cytotoxicity call was “active”.

How did the cytotoxicity call turn out when C[C@@H]1CCCCO[C@H](CN(C)Cc2ccc3c(c2)OCO3)[C@@H](C)CN([C@H](C)CO)C(=O)c2cc(NC(=O)c3ccccc3)ccc2O1 was run?
Its cytotoxicity call is “inactive”.

For COc1cccc(-c2ccc3c(c2)O[C@H](CN(C)C(=O)C2CCOCC2)[C@@H](C)CN([C@@H](C)CO)S3(=O)=O)c1, which cytotoxicity call is on record?
The cytotoxicity call was “inactive”.

Which cytotoxicity call does the source give for NCCc1nc(-c2ccccc2)cs1 here?
The cytotoxicity call was “inactive”.

With COc1ccc(CN(C)C[C@@H]2OCCCC[C@@H](C)Oc3ccc(NS(=O)(=O)c4ccc(C)cc4)cc3C(=O)N([C@H](C)CO)C[C@@H]2C)cc1 as the compound, how does the cytotoxicity call read?
Its cytotoxicity call is “inactive”.

COc1ccc(S(=O)(=O)N(C)C[C@@H]2OCCCC[C@@H](C)Oc3ccc(NS(=O)(=O)c4cn(C)cn4)cc3C(=O)N([C@H](C)CO)C[C@@H]2C)cc1 was tested. Which cytotoxicity call did it give?
The cytotoxicity call was “inactive”.

For C[C@H]1[C@H]([Si](C)(C)F)[C@@H](CCn2cc([C@H](O)c3ccccc3)nn2)O[C@]12C(=O)N(c1ccccc1)c1ccccc12, which cytotoxicity call is on record?
The cytotoxicity call was “inactive”.

Which cytotoxicity call does the source give for C[C@H](CO)N1C[C@H](C)[C@H](CN(C)Cc2ccc(C(=O)Nc3ccccc3N)cc2)Oc2ccc(NC(=O)NC3CCCCC3)cc2CC1=O here?
The cytotoxicity call was “inactive”.

Which cytotoxicity call does the source give for NC[C@H]1OB(O)c2c(OCCCO)cccc21 here?
Its cytotoxicity call is “inactive”.

With Cc1ccc(S(=O)(=O)Nc2ccc3c(c2)C(=O)N([C@@H](C)CO)C[C@H](C)[C@H](CN(C)Cc2ccc(Oc4ccccc4)cc2)O3)cc1 as the compound, how does the cytotoxicity call read?
The cytotoxicity call was “inactive”.

For C[C@@H]1CN([C@@H](C)CO)C(=O)Cc2cc(NS(=O)(=O)c3cn(C)cn3)ccc2O[C@H]1CN(C)C(=O)NC1CCCCC1, which cytotoxicity call is on record?
Its cytotoxicity call is “inactive”.

C[C@H]1CN([C@@H](C)CO)S(=O)(=O)c2ccc(C#CC(C)(C)O)cc2O[C@H]1CN(C)Cc1ccccc1 was tested. Which cytotoxicity call did it give?
The cytotoxicity call was “inactive”.

With C[C@H](CO)N1C[C@H](C)[C@H](CN(C)C(=O)Nc2cccc3ccccc23)Oc2ccc(NC(=O)Nc3cccc4ccccc34)cc2C1=O as the compound, how does the cytotoxicity call read?
Its cytotoxicity call is “active”.

With COCC(=O)N(C)C[C@H]1Oc2cc(C#Cc3ccccc3)ccc2S(=O)(=O)N([C@@H](C)CO)C[C@@H]1C as the compound, how does the cytotoxicity call read?
Its cytotoxicity call is “inactive”.

How did the cytotoxicity call turn out when Cc1ccc(S(=O)(=O)N(C)C[C@H]2OCCCC[C@@H](C)Oc3ccc(NC(=O)NC4CCCCC4)cc3C(=O)N([C@@H](C)CO)C[C@@H]2C)cc1 was run?
Its cytotoxicity call is “active”.

For C[C@@H]1CCCCO[C@@H](CN(C)Cc2ccc(Cl)c(Cl)c2)[C@@H](C)CN([C@H](C)CO)C(=O)c2cc(NC(=O)Nc3ccc(F)cc3)ccc2O1, which cytotoxicity call is on record?
Its cytotoxicity call is “inactive”.

Which cytotoxicity call does the source give for Cc1ccc(-c2ccc3c(c2)O[C@@H](CN(C)C(=O)NC(C)C)[C@H](C)CN([C@@H](C)CO)S3(=O)=O)cc1 here?
Its cytotoxicity call is “inactive”.

For Cc1noc(C)c1S(=O)(=O)N(C)C[C@H]1OCCCC[C@@H](C)Oc2ccc(NC(=O)Nc3ccccc3)cc2C(=O)N([C@@H](C)CO)C[C@@H]1C, which cytotoxicity call is on record?
Its cytotoxicity call is “active”.

C[C@@H]1CN([C@@H](C)CO)C(=O)c2cc(NC(=O)NC3CCCCC3)ccc2O[C@@H](C)CCCCO[C@H]1CN(C)Cc1ccc(C(F)(F)F)cc1 was tested. Which cytotoxicity call did it give?
Its cytotoxicity call is “active”.

For Cc1noc(C)c1NC(=O)Nc1ccc2c(c1)C(=O)N([C@@H](C)CO)C[C@@H](C)[C@H](CN(C)S(=O)(=O)c1cccs1)OCCCC[C@H](C)O2, which cytotoxicity call is on record?
The cytotoxicity call was “inactive”.

With COc1ccc(S(=O)(=O)Nc2ccc3c(c2)C(=O)N([C@H](C)CO)C[C@H](C)[C@@H](CN(C)Cc2ccc(C(F)(F)F)cc2)OCCCC[C@@H](C)O3)cc1 as the compound, how does the cytotoxicity call read?
The cytotoxicity call was “inactive”.

For Cc1ccc(S(=O)(=O)N(C)C[C@@H]2Oc3ncc(Br)cc3C(=O)N([C@H](C)CO)C[C@@H]2C)cc1, which cytotoxicity call is on record?
Its cytotoxicity call is “inactive”.

With c1ccc(CNC2CCCCC2)nc1 as the compound, how does the cytotoxicity call read?
Its cytotoxicity call is “inactive”.

C[C@H](CO)N1C[C@H](C)[C@H](CN(C)Cc2cccc(C(F)(F)F)c2)Oc2ncc(-c3cccc(C(F)(F)F)c3)cc2C1=O was tested. Which cytotoxicity call did it give?
The cytotoxicity call was “inactive”.

How did the cytotoxicity call turn out when Cc1noc(C)c1NC(=O)N(C)C[C@@H]1Oc2ccc(NS(=O)(=O)c3ccccc3)cc2C(=O)N([C@@H](C)CO)C[C@H]1C was run?
The cytotoxicity call was “inactive”.

With C[C@H](CO)N1C[C@H](C)[C@H](CN(C)CC2CCCCC2)OCCCC[C@H](C)Oc2ccc(NC(=O)C3CCCCC3)cc2C1=O as the compound, how does the cytotoxicity call read?
Its cytotoxicity call is “inactive”.

How did the cytotoxicity call turn out when COc1cc(/C=C/C(=O)N2CCC=CC2=O)cc(OC)c1OC(=O)CCCCCCCCCCC(=O)Oc1c(OC)cc(/C=C/C(=O)N2CCC=CC2=O)cc1OC was run?
The cytotoxicity call was “inactive”.

For C[C@@H]1CN([C@@H](C)CO)C(=O)c2cc(NC(=O)Nc3ccccc3)ccc2O[C@H]1CN(C)Cc1ccc(-c2ccccc2)cc1, which cytotoxicity call is on record?
The cytotoxicity call was “active”.

With CCS(=O)(=O)N1CC[C@]2(CC1)CN([C@H](CO)c1[nH]c3cc(ccc3c12)OC)S(=O)(=O)c1cn(cn1)C as the compound, how does the cytotoxicity call read?
Its cytotoxicity call is “inactive”.

Which cytotoxicity call does the source give for Cc1ccc(S(=O)(=O)N(C)C[C@@H]2Oc3ncc(C#Cc4ccccc4)cc3C(=O)N([C@H](C)CO)C[C@@H]2C)cc1 here?
The cytotoxicity call was “inactive”.

How did the cytotoxicity call turn out when COc1ccc(C#Cc2ccc3c(c2)O[C@H](CN(C)C(=O)c2ccccn2)[C@@H](C)CN([C@@H](C)CO)S3(=O)=O)cc1 was run?
The cytotoxicity call was “inactive”.

Which cytotoxicity call does the source give for CC(=O)NCCCC[C@@H]1NC(=O)[C@@H]2C[C@H](C(=O)NCCCCCNC(=O)CS)[C@H](c3cccc(OCCO)c3)N2C1=O here?
Its cytotoxicity call is “inactive”.

With CC(C)[C@@H](N)C(=O)O as the compound, how does the cytotoxicity call read?
Its cytotoxicity call is “inactive”.

How did the cytotoxicity call turn out when COc1ccc(/C=C/CN(C/C=C/c2ccc(OC)cc2)CCCCNS(=O)(=O)c2cccc3cnccc23)cc1 was run?
The cytotoxicity call was “active”.

With CCC(=O)N[C@H]1CC[C@@H](CC(=O)OC)O[C@@H]1CO as the compound, how does the cytotoxicity call read?
The cytotoxicity call was “inactive”.

Which cytotoxicity call does the source give for O=C(O)c1cccnc1 here?
The cytotoxicity call was “inactive”.

Which cytotoxicity call does the source give for C[C@@H]1CN([C@@H](C)CO)C(=O)c2cccc(NC(=O)CCCCCC(=O)Nc3ccccc3N)c2O[C@@H]1CN(C)Cc1ccc(Oc2ccccc2)cc1 here?
Its cytotoxicity call is “active”.

Which cytotoxicity call does the source give for C[C@@H]1CCCCO[C@@H](CN(C)S(=O)(=O)c2ccccc2)[C@H](C)CN([C@H](C)CO)C(=O)c2cc(NS(C)(=O)=O)ccc2O1 here?
The cytotoxicity call was “inactive”.

For C[C@@H]1CN([C@H](C)CO)C(=O)c2cc(NS(=O)(=O)c3ccccc3)ccc2O[C@H]1CN(C)Cc1ccc(-c2ccccc2)cc1, which cytotoxicity call is on record?
The cytotoxicity call was “inactive”.

Which cytotoxicity call does the source give for C[C@H]1[C@H]2[C@H](Cc3ccccc3)NC(=O)[C@]23C(=O)N[C@H](Cc2ccccc2)C(=O)N2CCC[C@H]2C(=O)NC/C=C\C/C=C/[C@@H]3[C@@H]2O[C@]12C here?
Its cytotoxicity call is “inactive”.

How did the cytotoxicity call turn out when C[C@@H]1CCCCO[C@H](CN(C)Cc2ccc(C(F)(F)F)cc2)[C@H](C)CN([C@@H](C)CO)C(=O)c2cc(NC(=O)c3ccncc3)ccc2O1 was run?
The cytotoxicity call was “inactive”.

C[C@H]1CN([C@@H](C)CO)C(=O)c2cc(C#CCc3ccccc3)cnc2O[C@H]1CN(C)C(=O)Cc1cccnc1 was tested. Which cytotoxicity call did it give?
The cytotoxicity call was “inactive”.

C[C@@H]1CN([C@H](C)CO)C(=O)c2cc(NC(=O)Cn3cnnn3)ccc2O[C@@H]1CN(C)CC1CC1 was tested. Which cytotoxicity call did it give?
The cytotoxicity call was “inactive”.

Which cytotoxicity call does the source give for C[C@H](CO)N1C[C@H](C)[C@@H](CN(C)C(=O)NC2CCCCC2)Oc2c(NC(=O)Nc3ccc(C(F)(F)F)cc3)cccc2C1=O here?
The cytotoxicity call was “active”.

How did the cytotoxicity call turn out when C[C@@H]1CN([C@@H](C)CO)C(=O)Cc2cc(NC(=O)CCCCCC(=O)Nc3ccccc3N)ccc2O[C@@H]1CN(C)CC1CCCCC1 was run?
Its cytotoxicity call is “active”.

With C[C@@H]1CCCCO[C@H](CN(C)Cc2ccc(C(=O)O)cc2)[C@@H](C)CN([C@H](C)CO)C(=O)c2cc(NC(=O)Nc3ccc(F)cc3)ccc2O1 as the compound, how does the cytotoxicity call read?
Its cytotoxicity call is “inactive”.

How did the cytotoxicity call turn out when CC(C)(O)C#Cc1cccc(-c2nc(C(=O)Nc3ccc(-c4ccccc4)cc3)cc3c2[C@@H](CCO)N(S(=O)C(C)(C)C)C3)c1 (some centres undefined) was run?
The cytotoxicity call was “active”.

With COc1ccc(NC(=O)Nc2ccc3c(c2)C(=O)N([C@H](C)CO)C[C@@H](C)[C@@H](CN(C)Cc2ccncc2)OCCCC[C@H](C)O3)cc1 as the compound, how does the cytotoxicity call read?
Its cytotoxicity call is “inactive”.
